Bioassay records: PubChem BioAssay, National Center for Advancing Translational Sciences (NCATS)
This is one part of a sample in which hits are shown more often than they occur.
NTMT1 inh: Primary qHTS for Inhibitors of N-terminal methyltransferase 1 (NTMT1): MTaseGlo Assay; N-terminal Xaa-Pro-Lys N-methyltransferase 1 (Homo sapiens), Q9BV86; NTMT1 MTase-Glo SAH luminescence, purified enzyme; Potency, µM (highest dose often 114 µM), hits mostly inhibitors; 59,000 compounds, 2.5% hits; AID 1645870, 2021; also: nearly all actives have a fitted effect of over 65% in size
Target sequence (Q9BV86 whole entry, looked up): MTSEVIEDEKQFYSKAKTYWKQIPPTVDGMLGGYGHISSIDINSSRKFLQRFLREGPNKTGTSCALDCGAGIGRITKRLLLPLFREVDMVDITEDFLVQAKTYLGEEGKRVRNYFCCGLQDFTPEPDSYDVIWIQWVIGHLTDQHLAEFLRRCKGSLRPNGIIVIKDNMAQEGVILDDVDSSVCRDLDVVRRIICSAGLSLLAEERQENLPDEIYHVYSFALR
p53null 32C tox: qHTS Screen for Compounds that Selectively Target Cancer Cells with p53 Mutations: Cytotoxicity of p53 Null Cells at the Permissive Temperature; H1299-neo p53 null cells, ATP luminescence, 24 h, 32C; AID 903, 2007; Potency, µM (doses to about 46.1 µM), hits mostly cytotoxic; 55,000 compounds, 0.62% hits; also: nearly all actives have a fitted effect of over 55% in size
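H1299-neo (p53-null) cells, 600/well, were pre-incubated overnight at 37C, then exposed to compounds at up to 46 uM for 24 hr at 32C. Viability was measured as ATP content by luminescence, and AC50 values came from Hill fits.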
FH mod: Identification of activators of human fumarate hydratase by quantitative high-throughput screening | Fumarate hydratase, mitochondrial (Homo sapiens), P07954 | FH coupled MDH/diaphorase resazurin fluorescence, 15 min | Potency, µM (highest dose often 79.9 µM), actives largely listed as inhibitors | 54,000 compounds, 0.22% hits | AID 1347055, 2019; also: the screen sought activators but most active calls are inhibition curves; nearly all actives have a fitted effect of over 45% in size
Target sequence (P07954 whole entry, looked up): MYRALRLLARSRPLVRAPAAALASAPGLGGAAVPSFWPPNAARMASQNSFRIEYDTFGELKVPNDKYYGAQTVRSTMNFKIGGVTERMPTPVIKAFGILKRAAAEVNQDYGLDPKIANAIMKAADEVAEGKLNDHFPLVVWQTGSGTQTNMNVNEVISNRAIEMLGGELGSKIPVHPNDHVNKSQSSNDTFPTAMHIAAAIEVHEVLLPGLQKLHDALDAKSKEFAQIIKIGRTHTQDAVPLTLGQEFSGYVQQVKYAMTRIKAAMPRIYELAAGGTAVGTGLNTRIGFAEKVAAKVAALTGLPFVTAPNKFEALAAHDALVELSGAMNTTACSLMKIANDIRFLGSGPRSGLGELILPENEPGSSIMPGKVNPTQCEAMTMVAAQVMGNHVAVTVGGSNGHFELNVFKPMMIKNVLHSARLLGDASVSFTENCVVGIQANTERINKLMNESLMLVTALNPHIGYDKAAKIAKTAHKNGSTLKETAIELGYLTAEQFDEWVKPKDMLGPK
p53null 39C kill: qHTS Screen for Compounds that Selectively Target Cancer Cells with p53 Mutations: Cytotoxicity of p53 Null Cells at the Nonpermissive Temperature | H1299 p53-null (neo) cells, 39C, ATPlite viability, 24 h | Potency, µM (titrated, usually from 46.1 µM), usual class: cytotoxic | 55,000 compounds, 0.97% hits; also: nearly all actives have a fitted effect of over 50% in size
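ATP-luminescence viability readout (ATPlite, 20 min RT) after 24 hr compound treatment at 39C of H1299-neo or H1299-p53A138V cells; titration up to 46 uM; normalized to DMSO and 100 uM tamoxifen; Hill-fit AC50.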
GALC G270D up: A Novel Cell-Based Assay to Identify Small Molecules for B -Galactocerebrosidase. P54803. 145M-Twi-hGALC-G270D cells (Twitcher mouse brain line with human GALC G270D), HMU-beta-Gal fluorescence, 48 h. Potency, µM (highest dose often 57.5 µM), hits mostly activators. 45,000 compounds, 0.1% hits; also: nearly all actives have a fitted effect of over 65% in size
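Fluorogenic HMU-b-Gal hydrolysis (0.1 mM final, pH 5.2 citrate-phosphate with 1 mg/mL sodium taurocholate; carbonate stop buffer) measures mutant GALC activity after compound treatment of live 145M-Twi Twitcher brain cells stably carrying human GALC-G270D, with wild-type GALC line alongside; activation sought.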
DYRK1A inh: Assay for Inhibitors of Dual-Specificity Tyrosine-(Y)-Phosphorylation Regulated Kinase 1A (Kinase-Glo assay). recombinant DYRK1A, Kinase-Glo ATP depletion luminescence. Potency, µM (doses to about 76.9 µM), hits mostly inhibitors. 100 compounds, 80% hits. shares compounds with NTMT1 inh
CLK4 KinaseGlo: Confirmation Assay for Inhibitors of CDC-like Kinase 4 (Kinase-Glo Assay): SAR round 2; shares compounds with NTMT1 inh; recombinant Clk4, Kinase-Glo ATP luminescence, 4.5 h; Potency, µM (doses to about 76.9 µM), hits mostly inhibitors; 90 compounds, 90% hits
NNMT inh: Counterscreen qHTS for Inhibitors of N-terminal methyltransferase 1 (NTMT1): NNMT MTaseGlo assay | shares compounds with NTMT1 inh | NNMT MTase-Glo luminescence, SAH detection | Potency, µM (series often up to 57.1 µM), most hits filed as inhibitors | 120 compounds, 10% hits
A number is an active result; 0 = inactive; ? = inconclusive; - = not tested or not shown; ! = a repeat was not active; [ ] = remark or other dose. Calls follow the shape of the dose curve; as a rule, active = well fitted curve in the direction sought with a large enough effect; inconclusive = small, poorly fitted or top-dose-only effect, or another doubt; inactive = no such curve, though single readings can be large; an effect the other way counts as inactive or inconclusive.

SMILES	NTMT1 inh	p53null 32C tox	FH mod	p53null 39C kill	GALC G270D up	others
CC/C(=C(\c1ccccc1)c1ccc(OCCN(C)C)cc1)c1ccccc1	?	-	?	-	0
C[C@H](Oc1cc(-n2cnc3ccc(CN4CCN(C)CC4)cc32)sc1C(N)=O)c1ccccc1C(F)(F)F	25.1µM	-	0	-	-
CCCNc1ccc2ncc(-c3ccc4[nH]ncc4c3)n2n1	28.2µM	-	0	-	-	NNMT inh=14.1µM
CNC(=O)c1ccccc1Nc1cc(Nc2ccc(N3CCOCC3)cc2OC)ncc1C(F)(F)F	0	-	0	-	-	NNMT inh=?
Cc1cc(SCc2sc(-c3ccc(C(F)(F)F)cc3)nc2C)ccc1OCC(=O)O	79.4µM!	-	0	-	-
NS(=O)(=O)Oc1ccc2c3c(c(=O)oc2c1)CCCCC3	28.2µM	-	-	-	-
CC(=O)N[C@@H](CC(C)C)C(=O)N[C@@H](CCC(=O)O)C(=O)N[C@@H](CCC(=O)O)C(=O)N[C@@H](CC(=O)O)C(=O)Nc1ccc2c(C(F)(F)F)cc(=O)oc2c1	0	-	0	-	-	NNMT inh=0
CNCC(=O)Nc1ccc(Cl)cc1C(=O)c1ccc[nH]1	0	-	-	-	-
Cc1nc(CNc2ncnc3ccc(-c4oc(-c5ccccc5)nc4C)cc23)cs1	?	-	-	-	-	DYRK1A inh=?
CCCCCCCCCCCCCCCC[N+](C)(C)CCN(Cc1ccc(OC)cc1)c1ncccn1	25µM	-	0	-	0
O=c1c(O)c(-c2ccc(O)cc2)oc2cc(O)cc(O)c12	?	-	0	-	-
NC1(c2ccc(-c3nc4ccn5c(=O)[nH]nc5c4cc3-c3ccccc3)cc2)CCC1	50.1µM!	-	0	-	0
Fc1ccccc1CNCc1ccc(-c2ccnc3[nH]ccc23)cc1	?	-	0	-	-	NNMT inh=?
O=C(O)c1ccnc2cc(-c3nc4ccccc4n3CCN3CCCCC3)sc12	0	-	12.6µM	-	-	NNMT inh=0
CCOc1ccc(NC(=O)CSc2oc(-c3ccco3)nc2S(=O)(=O)c2ccc(Cl)cc2)cc1	79.4µM	0	0	0	0
Cc1cc(Cl)ccc1NC(=O)CCCn1nc(C)c2c(C)n(-c3ccccc3)nc2c1=O	0	0	0	0	0
COC(=O)c1c(SCC(=O)Nc2cc(OC)cc(OC)c2)[nH]c2ccc(C)cc2c1=O	0	?	?	3.16µM	0
Cc1nc(CNc2ncnc3ccc(-c4ccoc4C)cc23)cs1	0	-	-	-	-	DYRK1A inh=7.33µM
Cc1[nH]c(/C=C2\C(=O)Nc3ccc(S(=O)(=O)N(C)c4cccc(Cl)c4)cc32)c(C)c1C(=O)N1CCN(C)CC1	0	-	0	-	-
OCCn1cc(-c2cnc3nnn(Cc4ccc5ncccc5c4)c3n2)cn1	0	-	0	-	-	NNMT inh=0
CCN(CCCNC(=O)c1cc2cc3ccc(OC)cc3nc2s1)c1ccccc1	89.1µM	0	0	?	0
Cc1cc2nn(-c3ccccc3)nc2cc1NC(=O)Cc1ccc(Cl)cc1	0	0	0	0	0
COc1ccc(C(=O)O[C@H]2CC(C)=CC[C@@]3(C)[C@@H](OC(C)=O)C[C@@](O)(C(C)C)[C@H]23)cc1	0	-	0	-	-
Cc1nc(CNc2ncnc3ccc(-c4sc(C)nc4C)cc23)cs1	?	-	-	-	-	DYRK1A inh=8.23µM
O=C(CSc1nccn1-c1ccc(Cl)cc1)Nc1nc2ccccc2s1	0	0	0	0	0
SMILES	NTMT1 inh	p53null 32C tox	FH mod	p53null 39C kill	GALC G270D up	others
COc1cccc(OCCCN)c1-c1cc(Nc2cnc(C#N)cn2)n[nH]1	8.91µM	-	0	-	-	NNMT inh=0
C/C=C(/C)C(=O)O[C@H]1C(C)=CC23C(=O)C(C=C(CO)[C@@H](O)[C@]12O)[C@H]1[C@@H](C[C@H]3C)C1(C)C (some centres not stated)	0	-	-	-	-
CC(=O)c1ccc(NC(=O)/C=C/c2ccc(C)o2)cc1	-	12.6µM	-	?	-
Cc1cn([C@H]2CC(N=[N+]=[N-])[C@@H](CO)O2)c(=O)[nH]c1=O (some centres not stated)	-	-	0	-	-
Cc1oc2ncnc(N3CCOCC3)c2c1C(=O)Nc1ccc(Br)cc1F	89.1µM	0	0	0	0
Fc1ccc(-c2cn3cc(Cc4ccccc4)sc3n2)cc1	0	?	0	?	0
N#Cc1c2nc3ccccc3nc2n2ccc(NC(=O)c3cccs3)cc12	0	-	0	-	-
Cc1ccc(C(=O)Oc2ccc(-c3nc4ccccc4[nH]3)cc2)cc1Br	0	-	-	-	-
CC1NC(=O)CNC(=O)C(C(C)C)NC(=O)C2CCCN2C(=O)C(C(C)C)NC(=O)C(Cc2c[nH]c3ccccc23)NC1=O (configuration not stated)	0[12.6 µM]	-	0	-	-
CN1CCN(c2ncc3nc(-c4cn(C)c5ccccc45)c(=O)n(Cc4cccs4)c3n2)CC1	-	-	-	-	-	CLK4 KinaseGlo=0
Cc1ccc(-c2ccc3ncc4c(c3n2)n(C2CCN(C(=O)[C@H](C)O)CC2)c(=O)n4C)cn1	15.8µM	-	0	-	-	NNMT inh=?
C=CC(=O)N1CC(N2CCN(C(=O)CNc3cc(C4CC4)c(Cl)cc3O)CC2)C1	0	-	0	-	-
CN1CCCN(C(=O)c2cccc(-c3ccc(C=C4C(=O)Nc5ccc(Cl)cc54)o3)c2)CC1	7.08µM	-	0	-	-
COc1cccc(NC(=O)Nc2cc(-c3cn4cccnc4n3)ccc2C)c1	?	0	0	?	0
COc1ccc(-c2cn3cccnc3n2)cc1NC(=O)Nc1cc(C)ccc1C	?	?	0	15.8µM	0
COc1c(C)cnc(Cn2cc(C#CCC(C)(C)O)c3c(Cl)nc(N)nc32)c1C	0	-	0	-	-
COc1cc(-c2oc3ccc(C)cc3c(=O)c2O)cc(OC)c1OC	0	?	0	?	0
CN1C(=O)N[C@H](Cc2c[nH]c3c(Cl)cccc23)C1=O	0	-	-	-	-
Cc1ccc(SCC(=O)Nc2ccc3oc(-c4cccc(C)c4)nc3c2)cc1	0	0	?	0	0
